Data on 38 molecules can be found in PubChem BioAssay AID651956 (Broad Institute, 2012).

SMILES strings stand for the structures. Results with a measured potency or affinity are listed apart. Results filed as inconclusive are left out. Values without a mark were called inactive.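 Rule for the calls: active = in every test run, a fitted half-maximal concentration for signal decrease at or below twice the highest tested concentration; inconclusive = runs disagree, flat 30 to 70% decrease, or poor fit; inactive = the rest.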

The assay is described as follows: activation of miR-122 Renilla sensor silencing – cell-based, Huh7 psiCHECK-miR122, Renilla luciferase, cherry-picked, dose response (AID 651956).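 Note: Renilla luciferase from a miR-122 sensor reporter so lower signal means miR-122 activation; 0% = median neutral control wells and -100% = median positive control wells.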 Particulars: Huh7 psiCHECK-miR122 Renilla luciferase reporter, 48 h; series mostly up to 35 µM; activity change, negative = signal decrease: at the top concentration.
For `N#Cc1ccc(NC(=O)Nc2ccc(Oc3ccc(NC(=O)Nc4ccc(C#N)cc4)cc3)cc2)cc1`, the “activity change, negative = signal decrease” value was -58.5%.
Consider `O=C(Nc1ccccc1)N1C[C@@H]2[C@H](c3ccccc31)[C@H](CO)N2Cc1cocn1`, for which the “activity change, negative = signal decrease” value was -18.3%.
Turning to `c1ccc(-c2nnc3n2CCCC3)cc1`, the “activity change, negative = signal decrease” value is -17.3%.
The same measure for `COCC(=O)Nc1ccc2c(c1)C(=O)N(C)[C@@H]1CC[C@@H](CC(=O)NC3CCCC3)O[C@@H]1CO2`: 13.2%; for `COCC(=O)NC[C@@H]1[C@H](c2ccc(C3=CCCC3)cc2)[C@@H](CO)N1C(=O)C1CC1`: 100%; for `O=C(Nc1ccccc1N1CCN(C(=O)c2ccc(Cl)cc2)CC1)c1cccnc1`: -13%.
The figure for `CCn1nnnc1SCC(=O)Nc1nnc(C(C)C)s1` is 82.1%; for `C/C=C/c1ccc([C@H]2[C@@H](CO)N(Cc3ccccn3)[C@H]2CNC(C)=O)cc1` it is -24.4%; for `CO[C@H]1CN(C)C(=O)c2cc(NC(=O)C3CC3)ccc2OC[C@H](C)N(CCc2ccccc2)C[C@H]1C` it is -34.8%.
The figure for `COc1cccc(S(=O)(=O)N(C)C[C@@H]2Oc3cc(C4=CCCCC4)ccc3S(=O)(=O)N([C@H](C)CO)C[C@@H]2C)c1` is 258%; for `COc1ccc(CN2CCOC2=O)cc1OC` it is 60.2%; for `CC(C)NC(=O)N1[C@H](CO)[C@@H](c2ccccc2)[C@@H]1CN(C)C(=O)c1cccnc1` it is -24.5%.
With `COCC(=O)Nc1ccc2c(c1)C(=O)N(C)[C@@H]1CC[C@H](CC(=O)NCc3ccccc3F)O[C@H]1CO2`, the “activity change, negative = signal decrease” value was 372%.
The same measure for `C=CCc1c(OC)ccc2ccc(=O)oc12`: 60%.
With `CC(=O)N1[C@H](CO)[C@@H](c2ccccc2)[C@H]1CN(C(=O)NC(C)C)C1CCCC1`, the “activity change, negative = signal decrease” value was 8.18%.
The figure for `CN1C(=O)c2cc(NC(=O)c3cccc(F)c3)ccc2OC[C@@H]2O[C@@H](CC(=O)NC3CCC3)CC[C@@H]21` is 53.3%; for `Cc1ccccc1NC(=O)Nc1ccc2c(c1)C(=O)N(C)[C@H]1CC[C@@H](CC(=O)O)O[C@H]1CO2` it is 387% [at 30 µM]; for `COc1ccc2c(c1)C(C)=CC(C)(C)N2C(=O)CNCc1ccc2c(c1)OCO2` it is -43.5%.
Turning to `COc1cccc(C(=O)Nc2ccc3c(c2)C(=O)N(C)[C@H]2CC[C@H](CC(=O)NCc4ccc(F)cc4)O[C@@H]2CO3)c1`, the “activity change, negative = signal decrease” value was 60.8%.
The figure for `CCCNC(=O)N1[C@@H]2CN(C(=O)c3ccccc3)c3ccccc3[C@@H]2[C@@H]1CO` is 25.6%; for `CCCN(C[C@@H]1N[C@@H](CO)[C@H]1c1ccc(-c2cccnc2)cc1)C(C)=O` it is -34.4%.
In the case of `CN[C@H]1C[C@H]2c3[nH]c4ccc(-c5ccc(OC)cc5)cc4c3CCN2C(=O)[C@H]1[C@H](C)O`, the “activity change, negative = signal decrease” value was -96.4%.
With `CC(=O)Nc1ccc(-c2cc(-c3ccc(NC(C)=O)cc3)nc(-c3ccc(NC(C)=O)cc3)n2)cc1`, the “activity change, negative = signal decrease” value is 63.9%.
The figure for `CNC(=O)C[C@@H]1CC[C@@H]2[C@@H](COc3ccc(NC(=O)NC(C)C)cc3C(=O)N2C)O1` is 13.3%.
Take `CNC(=O)C[C@H]1CC[C@H]2[C@H](COc3ccc(NC(=O)c4cccc(OC)c4)cc3C(=O)N2C)O1`: the “activity change, negative = signal decrease” value was 16.2%.
With `c1cnc(N2CCN(Cc3c[nH]c4ccccc34)CC2)nc1`, the “activity change, negative = signal decrease” value was -24.5%.
On to `CCNC(=O)C[C@H]1CC[C@H]2[C@@H](COc3ccc(NS(C)(=O)=O)cc3C(=O)N2C)O1`, for which the “activity change, negative = signal decrease” value was -11.3%.
As for `Cc1cc(C(=O)Nc2cccc(O)c2)co1`, the “activity change, negative = signal decrease” value was -6.99%.
The figure for `CCCCC(=O)OCC(=O)c1[nH]c(C)c(C(=O)OCC)c1C` is -21.6%.
Turning to `COC(=O)C[C@H]1CC[C@@H]2[C@@H](COc3ccc(NC(=O)Nc4cccc(F)c4)cc3C(=O)N2C)O1`, the “activity change, negative = signal decrease” value is 55.7%.
Turning to `CN1C(=O)c2cc(NC(=O)c3cccs3)ccc2OC[C@@H]2O[C@H](CC(=O)NCC(F)(F)F)CC[C@H]21`, the “activity change, negative = signal decrease” value is -19.1%.
With `CCCNC(=O)C[C@@H]1CC[C@@H]2[C@H](COc3ccc(NC(=O)Nc4ccccc4F)cc3C(=O)N2C)O1`, the “activity change, negative = signal decrease” value was -38.3%.
Turning to `CCCC(=O)Nc1ccc2c(c1)C(=O)N(C)[C@H]1CC[C@@H](CC(=O)NCCN3CCCCC3)O[C@H]1CO2`, the “activity change, negative = signal decrease” value was 138%.
Take `CCC(=O)N1[C@@H](CO)[C@H](c2ccccc2)[C@@H]1CN(C(C)C)S(C)(=O)=O`: the “activity change, negative = signal decrease” value was 182%.
With `COc1ccc(-c2c(-c3ccccc3)c(C(=O)C(=O)NCCCN(C)C)n3ccc4cc(OC)c(OC)cc4c23)cc1OC`, the “activity change, negative = signal decrease” value was -109%.
The same measure for `COc1ccc(NC(=O)COC(=O)CCCc2c[nH]c3ccccc23)cc1`: -11.8%.
As to `COCC(=O)N1[C@@H](CO)[C@@H]2c3ccccc3N(C(=O)C3CC3)C[C@@H]21`, the “activity change, negative = signal decrease” value was 17.5%.
The figure for `C/C=C/c1ccc([C@H]2[C@@H](CO)N(C(=O)CC)[C@H]2CNC(=O)CC)cc1` is 7.81%.
